Reference: PubChem BioAssay AID1159580 (chemical genetic matrix, 2015)
The whole screen tested about 5,500 compounds, of which about 2,000 (36%) were called active. Another 18% or so got no clear call; they are omitted. Rule as the data show it: active = normalized growth mostly below about 0.91 (no sharp cut-off); inconclusive = no clear call, values can overlap the other calls; inactive = mostly above about 0.92. The list shows a part of the results.

Experiment: chemical genetic growth profiling, strain panel (AID 1159580);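 also: tested at 20 µM; growth read once vehicle control cultures reached saturation at 30 °C; 1 = growth at the plate median or of vehicle wells; lower values mean less growth of the strain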
Conditions: growth OD

Measured: normalized growth

CCCCCC1C(=O)CCC1CC(=O)OC (stereo unspecified)
inactive: S. cerevisiae deletion strains, locus YJR043C, strain POL32, active compounds read low 0.991 | S. cerevisiae deletion strains, locus YJR066W, strain TOR1, active compounds read low 0.982 | S. cerevisiae deletion strains, locus YJR075W, strain HOC1, active compounds read low 1.01 | S. cerevisiae deletion strains, locus YKL009W, strain mrt4, active compounds read low 0.914 | S. cerevisiae deletion strains, locus YKL068W, active compounds read low 0.952 | S. cerevisiae deletion strains, locus YKL085W, strain MDH1 (second series), active compounds read low 0.96 | S. cerevisiae deletion strains, locus YKL085W, strain MDH1, active compounds read low 0.96 | S. cerevisiae deletion strains, locus YKL160W, strain elf1, active compounds read low 0.988 | S. cerevisiae deletion strains, locus YKR001C, strain vps1, active compounds read low 0.951 | S. cerevisiae deletion strains, locus YKR026C, strain gcn3, active compounds read low 0.976 | S. cerevisiae deletion strains, locus YKR091W, strain srl3, active compounds read low 0.982 | S. cerevisiae deletion strains, locus YLL001W, strain dnm1, active compounds read low 0.983 | S. cerevisiae deletion strains, locus YLL026W, active compounds read low 0.981 | S. cerevisiae deletion strains, locus YLL041C, strain sdh2, active compounds read low 0.982 | S. cerevisiae deletion strains, locus YLR027C, strain aat2, active compounds read low 0.983 | S. cerevisiae deletion strains, locus YLR039C, strain RIC1, active compounds read low 1.03 | S. cerevisiae deletion strains, locus YLR058C, strain SHM2, active compounds read low 1 | S. cerevisiae deletion strains, locus YLR102C, strain apc9, active compounds read low 0.956 | S. cerevisiae deletion strains, locus YLR113W, strain HOG1, active compounds read low 0.942 | S. cerevisiae deletion strains, locus YLR221C, strain rsa3, active compounds read low 0.985 | S. cerevisiae deletion strains, locus YLR258W, strain gsy2, active compounds read low 0.981 | S. cerevisiae deletion strains, locus YLR262C, strain YPT6 (second series), active compounds read low 1.02 | S. cerevisiae deletion strains, locus YLR262C, strain YPT6, active compounds read low 1.05 | S. cerevisiae deletion strains, locus YLR268W, strain sec22, active compounds read low 0.956 | S. cerevisiae deletion strains, locus YLR320W, strain mms22, active compounds read low 0.97 | S. cerevisiae deletion strains, locus YLR330W, strain CHS5, active compounds read low 0.97 | S. cerevisiae deletion strains, locus YLR342W, strain FKS1 (second series), active compounds read low 1.08 | S. cerevisiae deletion strains, locus YLR342W, strain FKS1, active compounds read low 0.984 | S. cerevisiae deletion strains, locus YLR357W, strain rsc2, active compounds read low 0.947 | S. cerevisiae deletion strains, locus YLR370C, strain arc18, active compounds read low 0.978 | S. cerevisiae deletion strains, locus YLR371W, strain rom2, active compounds read low 0.958 | S. cerevisiae deletion strains, locus YLR384C, strain iki3, active compounds read low 0.961 | S. cerevisiae deletion strains, locus YLR418C, strain cdc73, active compounds read low 1.02 | S. cerevisiae deletion strains, locus YML016C, strain PPZ1, active compounds read low 0.975 | S. cerevisiae deletion strains, locus YML032C, strain rad52, active compounds read low 0.983 | S. cerevisiae deletion strains, locus YML120C, strain ndi1, active compounds read low 0.994 | S. cerevisiae deletion strains, locus YML124C, strain tub3, active compounds read low 0.941 | S. cerevisiae deletion strains, locus YMR058W, strain fet3, active compounds read low 0.992 | S. cerevisiae deletion strains, locus YMR078C, strain ctf18, active compounds read low 0.945 | S. cerevisiae deletion strains, locus YMR125W, strain sto1, active compounds read low 0.971 | S. cerevisiae deletion strains, locus YMR129W, active compounds read low 0.973 | S. cerevisiae deletion strains, locus YMR205C, strain PFK2, active compounds read low 0.969 | S. cerevisiae deletion strains, locus YMR223W, strain ubp8, active compounds read low 0.981 | S. cerevisiae deletion strains, locus YMR231W, strain pep5, active compounds read low 0.97 | S. cerevisiae deletion strains, locus YMR263W, strain SAP30, active compounds read low 1.02 | S. cerevisiae deletion strains, locus YMR307W, strain GAS1, active compounds read low 1.24 | S. cerevisiae deletion strains, locus YNL067W, strain RPL9B, active compounds read low 1.03 | S. cerevisiae deletion strains, locus YNL071W, strain lat1, active compounds read low 0.988 | S. cerevisiae deletion strains, locus YNL153C, strain GIM3, active compounds read low 1.02 | S. cerevisiae deletion strains, locus YNL183C, strain NPR1, active compounds read low 0.928 | S. cerevisiae deletion strains, locus YNL209W, strain ssb2, active compounds read low 0.983 | S. cerevisiae deletion strains, locus YNL233W, strain BNI4, active compounds read low 1.04 | S. cerevisiae deletion strains, locus YNL248C, strain rpa49, active compounds read low 0.967 | S. cerevisiae deletion strains, locus YNL250W, strain rad50, active compounds read low 0.945 | S. cerevisiae deletion strains, locus YNL271C, strain bni1, active compounds read low 0.937 | S. cerevisiae deletion strains, locus YNL298W, strain CLA4, active compounds read low 0.966 | S. cerevisiae deletion strains, locus YNL307C, strain MCK1, active compounds read low 0.97 | S. cerevisiae deletion strains, locus YNL322C, strain KRE1 (second series), active compounds read low 0.981 | S. cerevisiae deletion strains, locus YNL322C, strain KRE1, active compounds read low 0.988 | S. cerevisiae deletion strains, locus YNR049C, strain mso1, active compounds read low 0.987 | S. cerevisiae deletion strains, locus YNR052C, strain pop2, active compounds read low 0.978 | S. cerevisiae deletion strains, locus YOL012C, strain htz1 1.15 | S. cerevisiae deletion strains, locus YOL147C, strain pex11, active compounds read low 0.965 | S. cerevisiae deletion strains, locus YOR001W, strain rrp6, active compounds read low 0.977 | S. cerevisiae deletion strains, locus YOR061W, strain CKA2, active compounds read low 0.99 | S. cerevisiae deletion strains, locus YOR069W, strain VPS5, active compounds read low 0.978 | S. cerevisiae deletion strains, locus YOR070C, strain gyp1, active compounds read low 0.972 | S. cerevisiae deletion strains, locus YOR080W, strain dia2, active compounds read low 0.974 | S. cerevisiae deletion strains, locus YOR083W, strain WHI5, active compounds read low 0.986 | S. cerevisiae deletion strains, locus YOR106W, strain vam3, active compounds read low 1.03 | S. cerevisiae deletion strains, locus YOR136W, strain idh2, active compounds read low 0.973 | S. cerevisiae deletion strains, locus YOR144C, strain elg1, active compounds read low 0.963 | S. cerevisiae deletion strains, locus YOR184W, strain ser1, active compounds read low 0.921 | S. cerevisiae deletion strains, locus YOR231W, strain MKK1, active compounds read low 0.977 | S. cerevisiae deletion strains, locus YOR265W, strain rbl2, active compounds read low 0.981 | S. cerevisiae deletion strains, locus YOR270C, strain vph1, active compounds read low 0.997 | S. cerevisiae deletion strains, locus YOR290C, strain snf2, active compounds read low 1 | S. cerevisiae deletion strains, locus YOR316C, strain cot1, active compounds read low 0.952 | S. cerevisiae deletion strains, locus YPL051W, strain arl3, active compounds read low 0.991 | S. cerevisiae deletion strains, locus YPL055C, strain LGE1, active compounds read low 1 | S. cerevisiae deletion strains, locus YPL078C, strain atp4, active compounds read low 0.975 | S. cerevisiae deletion strains, locus YPL106C, strain sse1, active compounds read low 0.999 | S. cerevisiae deletion strains, locus YPL240C, strain hsp82, active compounds read low 0.969 | S. cerevisiae deletion strains, locus YPL241C, strain CIN2, active compounds read low 0.977 | S. cerevisiae deletion strains, locus YPL256C, strain CLN2, active compounds read low 0.97 | S. cerevisiae deletion strains, locus YPR119W, strain clb2, active compounds read low 0.939 | S. cerevisiae deletion strains, locus YPR141C, strain kar3, active compounds read low 0.944 | S. cerevisiae deletion strains, locus YPR163C, strain tif3, active compounds read low 0.963 | S. cerevisiae deletion strains, locus YPR167C, strain met16, active compounds read low 0.959 | S. cerevisiae deletion strains, strain wtn01, active compounds read low 0.962 | S. cerevisiae strains, strain wild type, active compounds read low 1
